Assay results: PubChem BioAssay (NCI)
“And” between values parts separate entries of the source, which are not always exact repeats. Equal entries are not always repeated. About 83,000 compounds went through this panel and 20% of them were active in at least one assay; those are over-represented in the sample as a whole.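 96-well plates, one dose, 48 hours. Percent growth reported; active if below 10.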 The source made the active and inactive calls.

Key:
Assay in all cases: NCI-60 one-dose screen, 48 h (100 = growth as untreated, 0 = no growth, -100 = all killed)
[1] = tested on: NCI-H23 lung; conditions: 10 µM unless noted
[2] = tested on: NCI-H226 lung; conditions: 10 µM unless noted
[3] = tested on: NCI-H322M lung; conditions: 10 µM unless noted
[4] = tested on: HOP-62 NSCLC; conditions: 10 µM unless noted
[5] = tested on: NCI-H460 lung; conditions: 10 µM unless noted
[6] = tested on: HOP-92 NSCLC; conditions: 10 µM
[7] = tested on: A549/ATCC NSCLC; conditions: 10 µM unless noted
[8] = tested on: 786-0 renal; conditions: 10 µM unless noted
[9] = tested on: COLO 205 colon; conditions: 10 µM unless noted
[10] = tested on: DU-145 prostate; conditions: 10 µM unless noted
[11] = tested on: K-562 leukemia; conditions: 10 µM unless noted
[12] = tested on: MALME-3M melanoma; conditions: 10 µM unless noted
[13] = tested on: MDA-MB-231 breast; conditions: 10 µM unless noted
[14] = tested on: RXF 393 renal; conditions: 10 µM unless noted
[15] = tested on: SF-268 CNS; conditions: 10 µM unless noted
[16] = tested on: SF-295 CNS; conditions: 10 µM unless noted
[17] = tested on: SF-539 CNS; conditions: 10 µM unless noted
[18] = tested on: M14 melanoma; conditions: 10 µM unless noted
[19] = tested on: NCI-H522 lung; conditions: 10 µM
[20] = tested on: UACC-257 melanoma; conditions: 10 µM unless noted

Row | Structure (SMILES) | growth [1] | growth [2] | growth [3] | growth [4] | growth [5] | growth [6] | growth [7] | growth [8] | growth [9] | growth [10] | growth [11] | growth [12] | growth [13] | growth [14] | growth [15] | growth [16] | growth [17] | growth [18] | growth [19] | growth [20]
1 | OCCN1CCCCCCC1 | 105% (inactive) | 93.8% (inactive) | 101% (inactive) | 99.5% (inactive) | 106% (inactive) | 68% (inactive) | 99% (inactive) | 101% (inactive) | 104% (inactive) | 113% (inactive) | 105% (inactive) | 96% (inactive) | 99.5% (inactive) | 100% (inactive) | 107% (inactive) | 95.9% (inactive) | 98.7% (inactive) | 92.3% (inactive) |  | 
2 | OCC1OC(O)C(O)C(O)C1O (configuration not stated) | 102% (inactive) | 113% (inactive) | 155% (inactive) | 98.9% (inactive) | 100% (inactive) | 85.9% (inactive) | 108% (inactive) | 110% (inactive) | 108% (inactive) | 120% (inactive) | 110% (inactive) | 180% (inactive) | 116% (inactive) | 124% (inactive) | 102% (inactive) | 102% (inactive) | 102% (inactive) | 101% (inactive) | 85.7% (inactive) | 114% (inactive)
3 | CC[C@H](CC[C@@H](C)[C@H]1CC[C@H]2[C@@H]3CC=C4C[C@@H](O)CC[C@]4(C)[C@H]3CC[C@]12C)C(C)C | 5.59% (active) and 96.6% (inactive) | 99.6% (inactive) and 101% (inactive) | 92.6% (inactive) and 103% (inactive) | 108% (inactive) and 101% (inactive) | 105% (inactive) and 107% (inactive) |  | 102% (inactive) | 95.3% (inactive) and 106% (inactive) | 103% (inactive) and 107% (inactive) | 114% (inactive) and 103% (inactive) | 106% (inactive) | 106% (inactive) and 104% (inactive) | 115% (inactive) and 97.9% (inactive) | 104% (inactive) | 101% (inactive) and 97.6% (inactive) | 98.3% (inactive) and 101% (inactive) | 92.2% (inactive) and 99.1% (inactive) | 103% (inactive) and 106% (inactive) | 18.7% (inactive) and 97% (inactive) | 97.5% (inactive)
4 | CCCCCCCCCCCCCCCc1ccc(N)c(OC2OC(CO)C(O)C(O)C2O)c1 (configuration not stated) | 80.9% (inactive) | 96.4% (inactive) | 77.1% (inactive) | 73.9% (inactive) | 102% (inactive) | 82% (inactive) | 86% (inactive) | 81.7% (inactive) |  | 119% (inactive) | 83.4% (inactive) | 22.5% (inactive) | 70% (inactive) |  | 99% (inactive) | 92.2% (inactive) | 93.4% (inactive) | 82.5% (inactive) | -63.5% (active) | 51.5% (inactive)
5 | CC1(C)COC(=S)N1 | 101% (inactive) | 94.5% (inactive) | 101% (inactive) | 99.8% (inactive) | 113% (inactive) |  | 104% (inactive) | 99.7% (inactive) | 124% (inactive) | 114% (inactive) | 91.7% (inactive) | 104% (inactive) | 96.5% (inactive) | 98.8% (inactive) | 107% (inactive) | 98.4% (inactive) | 107% (inactive) | 101% (inactive) | 85.2% (inactive) | 99.6% (inactive)
6 | O=C1OC(C(O)C(O)CO)C(O)=C1O (configuration not stated) | 113% (inactive) and 98.1% (inactive) | 100% (inactive) | 111% (inactive) and 97.3% (inactive) | 94.4% (inactive) and 88.1% (inactive) | 96.8% (inactive) and 112% (inactive) |  | 104% (inactive) and 74.9% (inactive) | 95% (inactive) and 97.2% (inactive) | 101% (inactive) and 96.9% (inactive) | 115% (inactive) | 99% (inactive) and 90.4% (inactive) | 94.2% (inactive) | 116% (inactive) and 101% (inactive) | 116% (inactive) | 109% (inactive) and 105% (inactive) | 136% (inactive) and 101% (inactive) | 96.8% (inactive) | 96.9% (inactive) and 100% (inactive) | 8.89% (active) and 80% (inactive) | 98.7% (inactive) and 88.2% (inactive)
7 | NN1CCOC(c2ccccc2)C1 (configuration not stated) | 104% (inactive) | 99.4% (inactive) | 97.7% (inactive) | 99.6% (inactive) | 115% (inactive) |  | 104% (inactive) | 103% (inactive) | 107% (inactive) | 102% (inactive) | 10.3% (inactive) |  | 99.1% (inactive) | 101% (inactive) | 99.6% (inactive) | 118% (inactive) | 100% (inactive) | 90.9% (inactive) | 125% (inactive) | 103% (inactive)
8 | N#CC(C#N)N=Nc1ccc(Cl)cc1 | 36.5% (inactive) | 75.1% (inactive) | 93.2% (inactive) | 84.9% (inactive) | 91% (inactive) |  | 105% (inactive) | 59% (inactive) | -33.9% (active) | 68.2% (inactive) | 10.2% (inactive) | 15.6% (inactive) | 47.2% (inactive) | 61.4% (inactive) | 84.9% (inactive) | 94.7% (inactive) | 53.1% (inactive) | 60.1% (inactive) | -12.4% (active) | 20.8% (inactive)
9 | c1ccc(-c2nc3ccccc3s2)cc1 | 88.2% (inactive) |  | 81.1% (inactive) | 76.3% (inactive) | 97.5% (inactive) | 82.4% (inactive) | 105% (inactive) | 105% (inactive) | 110% (inactive) | 113% (inactive) | 102% (inactive) | 97.5% (inactive) | 68.5% (inactive) | 106% (inactive) | 95% (inactive) | 97.9% (inactive) | 96% (inactive) | 97.3% (inactive) |  | 98.5% (inactive)
10 | N#CC(C#N)N=Nc1cc(Cl)ccc1Cl | 106% (inactive) | 104% (inactive) |  | 104% (inactive) | 102% (inactive) |  | 98.4% (inactive) | 102% (inactive) | 110% (inactive) | 111% (inactive) | 95.3% (inactive) |  | 91.7% (inactive) | 115% (inactive) | 95% (inactive) |  | 99.8% (inactive) | 98.5% (inactive) | 89.8% (inactive) | 92% (inactive)
11 | Cl | 97.5% (inactive) | 105% (inactive) |  |  | 107% (inactive) |  | 103% (inactive) | 104% (inactive) | 115% (inactive) | 119% (inactive) |  | 116% (inactive) | 115% (inactive) | 117% (inactive) | 116% (inactive) | 99.2% (inactive) | 111% (inactive) | 107% (inactive) |  | 105% (inactive)
12 | NC(=O)NCCCC(N)C(=O)O (configuration not stated) | 103% (inactive) | 98.2% (inactive) | 88.6% (inactive) | 98.4% (inactive) | 108% (inactive) |  | 104% (inactive) | 101% (inactive) | 106% (inactive) | 101% (inactive) | 97.9% (inactive) | 93.1% (inactive) | 104% (inactive) | 106% (inactive) | 104% (inactive) | 117% (inactive) | 103% (inactive) | 100% (inactive) |  | 102% (inactive)
13 | CC(C)NC(=O)N/C=C(\C#N)C(N)=O | 92.7% (inactive) | 97.5% (inactive) | 99.5% (inactive) | 88.2% (inactive) | 91.1% (inactive) |  | 111% (inactive) | 99% (inactive) | 103% (inactive) | 107% (inactive) | 116% (inactive) | 89.3% (inactive) | 111% (inactive) | 98.9% (inactive) | 101% (inactive) | 102% (inactive) | 97.9% (inactive) | 95.3% (inactive) | 87.2% (inactive) | 
14 | O=C(/C=C/c1ccccc1)c1ccccc1 | 84.6% (inactive) | 126% (inactive) | 115% (inactive) | 94.9% (inactive) | 93.1% (inactive) |  | 96.3% (inactive) | 86.9% (inactive) | 114% (inactive) | 97.7% (inactive) |  | 128% (inactive) | 110% (inactive) | 114% (inactive) | 97.2% (inactive) | 99.1% (inactive) | 88.2% (inactive) | 98.1% (inactive) | 84.8% (inactive) | 106% (inactive)
15 | COc1ccc(N/C=C/C2=[N+](C)c3ccccc3C2(C)C)c(OC)c1 | 79.8% (inactive) | 83% (inactive) | 102% (inactive) | 92.7% (inactive) | 96.3% (inactive) |  | 92.9% (inactive) | 88.9% (inactive) | 99.5% (inactive) | 102% (inactive) | 103% (inactive) | 85.5% (inactive) | 85.2% (inactive) | 97.4% (inactive) | 95.6% (inactive) | 86.2% (inactive) | 102% (inactive) | 86.4% (inactive) | 89.9% (inactive) | 99.5% (inactive)
